Bioassay records deposited in PubChem by several laboratories.
Only some compounds are listed: those with a hit (about 1.3% of all), similar ones and a draw of the others.
SRC2 inh: inhibition of GAL4-SRC2 driven luciferase reporter, primary screen, SRC2 inhibitor project, cell-based, luminescence; HEK293 GAL4-SRC2 luciferase reporter; 370,000 tested, 0.17% active; inhibition, % at 9 µM; AID 651957, 2012; Nuclear receptor coactivator 2 (Homo sapiens), Q15596;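 active = inhibition above the mean inhibition of all tested compounds plus 3 SD, set per campaign, cut at about 52% in these data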;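 note: 0% = DMSO treated cells and 100% = cells given Gossypol at 36 µM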
Gli-Sufu block: Gli-Sufu pathway antagonists, primary screen, luciferase luminescence, Sufu-KO-LIGHT cells, uHTS; Sufu-KO-LIGHT fibroblasts, Gli luciferase reporter luminescence; inhibition, % at 5 µM; 340,000 tested, 0.74% active;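 active = inhibition above about 55%, limit read from the data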;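 note: 0% = DMSO-treated cells and 100% = wells with medium but no cells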
NCOA3 inh: SRC3 coactivator transcriptional activity inhibitors, primary screen, cell-based, luminescence. Nuclear receptor coactivator 3 (Homo sapiens), Q9Y6Q9. 360,000 tested, 0.17% active. inhibition, % at 3.6 µM. HEK293 GAL4-SRC3 luciferase reporter. AID 588352, 2011;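 active = inhibition above a per-campaign cutoff, the mean of all compounds plus 3 SD, cut at about 60% in these data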;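 note: 0% = DMSO-treated cells and 100% = gossypol-treated cells at 36 µM; higher means less SRC3-driven luciferase light from the GAL4 reporter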
SRC1 inh: SRC1 coactivator transcriptional activity inhibitors, primary screen, cell-based, luminescence; Nuclear receptor coactivator 1 (Homo sapiens), Q15788; HEK293 GAL4-SRC1 luciferase reporter; inhibition, % at 3.6 µM; 360,000 tested, 0.12% active; AID 588354, 2011;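 active = inhibition above the campaign mean plus 3 SD, with each screening campaign given its own cutoff, cut at about 60% in these data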;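 note: 0% = DMSO treated cells and 100% = gossypol at 36 µM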
NR5A2 inv ag: LRH-1 (NR5A2) inverse agonists, primary screen, cell-based, luminescence, HEK293T, StAR-luciferase reporter; 360,000 tested, 0.13% active; LRH-1 transfected, 24 h; Nuclear receptor subfamily 5 group A member 2 (Homo sapiens), O00482; AID 602396, 2012; inhibition, % at 3.6 µM;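 active = inhibition above the mean inhibition of all tested compounds plus 3 SD, cut at about 73% in these data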;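 note: 0% = DMSO wells and 100% = reporter-only cells lacking LRH-1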
COUP-TFII inh: NR2F2 transcriptional activity inhibitors, primary screen, cell-based, luciferase reporter, HEK293T, luminescence; HEK293T NGFI-A luciferase reporter; 370,000 tested, 0.7% active; inhibition, % at 8.6 µM; COUP transcription factor 2 (Homo sapiens), P24468;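 active = inhibition above a per-plate cutoff, mean inhibition of test wells between control levels plus 3 SD, cut at about 38% in these data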;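 note: cells cotransfected with COUP-TFII expression vector driving the NGFI-A reporter; 0% = median of COUP-TF2 test wells and 100% = reporter-only cells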
Target sequence (P24468 whole entry, looked up): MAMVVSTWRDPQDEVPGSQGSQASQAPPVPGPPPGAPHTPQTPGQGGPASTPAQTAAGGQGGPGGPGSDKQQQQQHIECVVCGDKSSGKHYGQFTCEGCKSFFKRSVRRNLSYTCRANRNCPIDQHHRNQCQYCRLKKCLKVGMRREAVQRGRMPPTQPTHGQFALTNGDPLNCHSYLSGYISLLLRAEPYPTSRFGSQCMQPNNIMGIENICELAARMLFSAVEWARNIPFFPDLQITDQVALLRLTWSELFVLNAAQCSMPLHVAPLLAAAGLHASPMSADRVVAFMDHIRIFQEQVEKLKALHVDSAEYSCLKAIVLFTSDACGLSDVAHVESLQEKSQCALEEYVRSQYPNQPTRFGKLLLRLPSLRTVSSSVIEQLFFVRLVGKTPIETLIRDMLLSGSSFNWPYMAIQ
Gal4-VP16 ctr: Gal4-VP16 luciferase reporter inhibitors, counter-screen for COUP-TFII antagonist project, cell-based, luminescence, HEK293 | 2,500 tested, 25% active | AID 687007, 2013 | shares compounds with COUP-TFII inh | inhibition, % at 8.5 µM; in the data active = inhibition above about 13%
COUP-TFII conf: NR2F2 transcriptional activity inhibitors, confirmation, cell-based, luciferase reporter, HEK293, triplicate | shares compounds with COUP-TFII inh | HEK293 NGFI-A luciferase reporter, luminescence | inhibition, % at 8.5 µM | 2,500 tested, 45% active | AID 687008, 2013;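 active = mean inhibition over three repeats above a set limit taken from the earlier primary screen, cut at about 38% in these data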;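 note: 100% = cells given the luciferase reporter alone without the COUP-TF2 vector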
Active calls of the source: *; / = not tested or not shown.

SMILES | SRC2 inh | Gli-Sufu block | NCOA3 inh | SRC1 inh | NR5A2 inv ag | COUP-TFII inh | Gal4-VP16 ctr | COUP-TFII conf
CC(=O)Oc1c(Cl)cc(N(C(C)=O)S(=O)(=O)c2ccccc2)c2ccccc12 | 30 | 6 | 26 | 20 | 26 | 53* | 28* | 28
CCOC(=O)N1CCN(C(=O)c2ccc3c(c2)sc2nc(-c4ccc(OC)cc4)cn23)CC1 | -6 | -3 | -6 | -18 | 6 | -11 | / | /
CCCCCCC(=O)N(O)C1CC(=O)N(c2ccc(Br)cc2)C1=O (stereo not drawn) | 22 | -9 | 3 | 16 | 5 | 40* | 3 | 52*
O=C(Cc1ccc(NC(=O)C2CCCN(C(=O)C3CCC3)C2)cc1)Nc1cccc(C(=O)N2CCCCC2)c1 (stereo not drawn) | 5 | 2 | -7 | -2 | 8 | -5 | / | /
COC(=O)C1=C(C)N(Cc2ccc(C(F)(F)F)cc2)C(=NCC2CC2)NC1c1ccccc1 (stereo not drawn) | -16 | / | / | / | / | 1 | / | /
O=C(Nc1nc(-c2ccc(F)cc2)cs1)C1CCN(C(=O)c2ccc(F)cc2)CC1 | 30 | 41 | 2 | 3 | 1 | 58* | 4 | 46*
Cc1cc(Oc2cccnc2)ccc1NC(=O)Cc1cn(C)c2ccccc12 | 16 | / | / | / | / | 6 | / | /
CN(C)CCCNS(=O)(=O)c1ccc(NC2CCCCCC2)c([N+](=O)[O-])c1 | 14 | 36 | 12 | 9 | 25 | 53* | 5 | 39*
COc1ccc(-c2csc(NC(=O)C3CCN(c4ncnc5sc(C)c(C)c45)CC3)n2)cc1OC | 23 | 72* | 60 | 79* | 18 | 56* | 12 | 87*
CN(C(=O)COC(=O)C1COc2ccccc2O1)C1(C#N)CCCCC1 (stereo not drawn) | -1 | -1 | -15 | 2 | 6 | -28 | / | /
COc1cccc([C@@H](NC(=O)C(F)(F)F)[C@@H]2CCCC=C2c2ccccc2)c1 | -3 | / | / | / | / | 15 | / | /
Cc1cc(C(=O)CSc2nc3ccccc3[nH]2)c(C)n1CC1CCCO1 (stereo not drawn) | 63* | 43 | 73* | 48 | 46 | 80* | 34* | 88*
CC(NC(=O)CCc1nnc(-c2ccc(-c3ccccc3)cc2)o1)c1nccs1 (stereo not drawn) | 67* | 8 | -10 | -20 | -47 | 48* | 0 | 16
CC(C)c1ccc(/C=C2\SC(=S)N(CCC(=O)N3CCCCC3CCO)C2=O)cc1 (stereo not drawn) | 48 | 20 | 42 | 26 | -5 | 41* | -30 | 10
Cc1cccc(NC2=C/C(=N/S(=O)(=O)c3cccs3)c3ccccc3C2=O)c1 | 11 | 34 | -16 | -4 | 8 | -1 | / | /
CCS(=O)(=O)c1ncc(Cl)c(C(=O)Nc2ccc(S(=O)(=O)N3CCC(C)CC3)cc2)n1 | 51 | 21 | -24 | -53 | -27 | 48* | 76* | 63*
Cc1ccc(-n2ncc(C(=O)Nc3cc(Cl)ccc3C)c2C2CCNCC2)cc1C | -7 | 37 | 19 | -13 | 3 | -9 | / | /
C=CCN1C[C@H](COC(=O)CSc2ccccc2)Oc2cccc(F)c2S1(=O)=O | 19 | / | / | / | / | -11 | / | /
CCOc1ccccc1NC(=O)c1ccc(CN2CCc3ccccc3C2)cc1 | 0 | -40 | -14 | 1 | 37 | 9 | / | /
Cc1cccc(C)c1OCc1cccc(C2Nc3ccccc3C(=O)N2Cc2ccco2)c1 (stereo not drawn) | / | / | / | / | / | 9 | / | /
CCN(CC)S(=O)(=O)c1cc(NC(=O)CCCOc2ccc(C(C)=O)cc2)ccc1C | 9 | 9 | 20 | -1 | 42 | 42* | -3 | 18
Cc1ccc(C(=O)N2c3ccccc3N(Cc3ccccc3)C(=O)C2(C)C)cc1 | 20 | 18 | 3 | 3 | 11 | 51* | -1 | 47*
